Compound activity: PubChem, National Center for Advancing Translational Sciences (NCATS)
HP1b binding inh = HP1-beta chromodomain-methylated histone interaction inhibition. P83916. 390,000 tested, 0.56% active. AlphaScreen HP1-beta / biotin-H3K9me3 peptide binding. Potency, µM (series often up to 114 µM), inactives show at the highest dose activity change, negative = inhibition, actives largely listed as inhibitors; also: nearly all actives have a fitted effect of over 70% in size
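Compound inhibition of the preformed complex between 50 nM HP1-beta and 50 nM biotinylated H3K9me3 peptide was read by AlphaScreen. Buffer was PBS pH 7.4 with 0.01% Tween-20. Incubations ran 30 min at room temperature, with 10 ug/mL donor/acceptor beads.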
G9a block = inhibitors of human histone lysine methyltransferase G9a. Q96KQ7. G9a H3K9 monomethylation, AlphaScreen, 2 h. Potency, µM (highest dose often 102 µM), inactives show top-dose activity, negative = inhibition, hits mostly inhibitors. 350,000 tested, 8.8% active. AID 504332; also: % is scaled to controls: 0 for no effect and ±100 for the full control effect; nearly all actives have a fitted effect of over 75% in size
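Signal arises when biotinylated H3K9 peptide, once monomethylated, bridges streptavidin donor and antibody-captured acceptor beads. Enzyme at 20 nM was preincubated 15 min with test compounds; peptide 500 nM and SAM 20 uM then reacted for 2 h.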
BAZ2B block = BAZ2B (human) inhibition. Q9UIF8. AlphaScreen BAZ2B-H3K14Ac peptide displacement. Potency, µM (series often up to 114 µM), without a hit: top-dose activity change, negative = inhibition, hits mostly inhibitors. 360,000 tested, 4.4% active; also: % is scaled to controls: 0 for no effect and ±100 for the full control effect; nearly all actives have a fitted effect of over 60% in size
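BAZ2B (50 nM) with biotin-H3(5-23)K14Ac peptide (50 nM) in PBS pH 7.4, 0.01% Tween-20, preformed 30 min, then compound 30 min at room temperature; top concentration 110uM. AlphaScreen streptavidin donor/nickel chelate acceptor beads (10 ug/mL final), 20 min dark, signal read.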
Sfp inh = inhibitors of Bacillus subtilis Sfp phosphopantetheinyl transferase; Q9F4F7; Biochemical Sfp PPTase activity, qHTS; Potency, µM, for the others: largest response in the series, negative = inhibition, most hits filed as inhibitors; 310,000 tested, 3.5% active; AID 1490;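 also: the enzyme is Sfp with the accession as filed and its product quenches rhodamine fluorescence; 0% = enzyme reaction without inhibitor and -100% = no enzyme wells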
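Fluorescence-quenching assay with 15 nM Sfp, 5 uM rhodamine-CoA and 12.5 uM BHQ-2-labelled ybbR peptide in pH 7.6 Hepes/MgCl2 buffer. Enzyme was pre-incubated with compound for 15 min at room temperature. Rate was taken from the 30-min fluorescence change (525/598 nm).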
JMJD2A Tudor = JMJD2A Tudor domain (human) inhibition; O75164; Potency, µM (titrated, usually from 114 µM), for inactives: at the top dose activity change, negative = inhibition, most hits filed as inhibitors; AlphaScreen JMJD2A-Tudor / H3K4me3 peptide binding; 390,000 tested, 4.4% active; also: % is scaled to controls: 0 for no effect and ±100 for the full control effect; nearly all actives have a fitted effect of over 50% in size
An asterisk follows results filed as active; ? = inconclusive; / = no result given; [ ] = dose if it differs, or a comment. A selection: hits, their analogues and other compounds. The true share with any hit is near 12%. Calls follow the shape of the dose curve; as a rule, active = well fitted curve in the direction sought with a large enough effect; inconclusive = small, poorly fitted or top-dose-only effect, or another doubt; inactive = no such curve, though single readings can be large; an effect the other way counts as inactive or inconclusive. Potency is read from the fitted curve at half-maximal effect.

SMILES | HP1b binding inh | G9a block | BAZ2B block | Sfp inh | JMJD2A Tudor
Cc1ccc(O)c(NC(=O)c2cccc(S(=O)(=O)N3CCCCC3)c2)c1 | 4.1% | -48.4%[59 µM] | -26.2% | 19.1% | -21.2%
COc1ccc(C(CC(=O)N2CCOCC2)c2c(OC)cc(OC)c3ccc(=O)oc23)cc1 (centres undefined) | 17.9% | -5.4%[12.7 µM] | -6.5% | -6.6% | -3.4%
C[C@H](NC(=O)c1nc[nH]c1C(=O)N1CCNCC1)C(=O)OC(C)(C)C | 16.2% | ? | 50.1µM* | / | 35.5µM*
CCC(C)NC(=O)/C(=C/c1ccco1)c1ccccc1 (centres undefined) | 28.0% | -48.8%[12.7 µM] | -36.9% | 3.16µM* | -6.0%
Cn1cnnc1SCC(=O)N1c2ccccc2-c2c(ssc2=S)C1(C)C | / | ? | -1.7% | -15.4% | /
O=C(NCc1ccccc1Cl)C1CCCN1S(=O)(=O)c1ccccc1F (centres undefined) | 10.6% | -8.9%[59 µM] | 4.5% | 15.3% | 1.7%
COc1ccccc1NC(=O)COC(=O)Cn1cnc2c1c(=O)n(C)c(=O)n2C | 44.5% | / | / | / | -0.8%
CC(C)(C)C(=O)Nc1ccccc1C(=O)OCc1cc(=O)n2ccsc2n1 | 33.5% | 1.5%[12.7 µM] | -9.7% | / | -0.3%
COCCNc1ncnc2ccc(-c3ccc(N(C)C)cc3)cc12 | / | -26.5%[0.501 µM] | / | -28.3% | /
Cc1ccnc(NC(c2ccccn2)c2c(C)[nH]c3ccccc23)c1 (centres undefined) | ? | ? | -38.9% | ? | 56.2µM*
CCN(CC)CCn1c2ccccc2c(=O)c2c(O)ccc(O)c21 | 39.8µM* | / | / | / | 44.7µM*
c1ccc(Sc2ccccn2)cc1 | 6.1% | / | / | / | -6.6%
CCOC(=O)Cn1c(S(=O)(=O)Cc2ccccc2)nc2ccccc21 | 26.8% | 39.8µM* | -1.5% | 18.2% | -7.6%
COc1ccc(-c2nsc(NC(=O)c3cccc(OC)c3)n2)cc1 | 41.7% | 4.8%[59 µM] | -3.3% | / | -12.9%
Cc1[nH]n(-c2ccccc2)c(=O)c1-c1cccc(Cl)c1 | 7.9% | -15.6%[0.0925 µM] | ? | 6.2% | -10.4%
COc1ccc(-c2csc(NC(=O)CSc3nnc(Nc4ccccc4C)s3)n2)cc1 | 19.3% | 11.2µM* | -14.6% | 16.4% | -14.1%
CCOc1ccc(-c2nc(S(=O)(=O)c3ccccc3)c(N3CCC(C(N)=O)CC3)o2)cc1 | ? | / | ? | -8.6% | 70.8µM*
Cc1onc(-c2ccccc2Cl)c1C(=O)Nc1nnc(C2CCCCC2)s1 | 10.1% | / | / | / | -22.7%
S=C(Nc1ccc(Oc2ccccc2)cc1)NC1CCCCC1 | 16.5% | -4.4%[59 µM] | -7.1% | -4.5% | -15.8%
CN(C)C(=O)COc1ccc(S(=O)(=O)c2ccc(OCC(=O)N(C)C)cc2)cc1 | 38.3% | 50.1µM* | -1.9% | -0.5% | -10.6%
O=C(CCCc1nc(-c2ccc(Cl)cc2)no1)NC1CCCC1 | 15.9% | / | -4.9% | 12.6% | -7.4%
N#Cc1ccccc1S(=O)(=O)N1CCN(C(=O)c2cc3c(s2)CCC3)CC1 | -17.2% | 35.5µM* | ? | / | ?
Cc1cccc(CCNC(=O)COc2cc(=O)n(C)c3ccccc23)c1 | 22.6% | 7.8% | 1.0% | 4.5% | 11.4%
Cc1cccc2nc(-c3ccccn3)c(Nc3ccc(F)cc3)n12 | 19.3% | -3.0%[59 µM] | 15.8µM* | / | 44.7µM*
COc1ccc2[nH]c(=O)c(C(=O)O)cc2c1 | -3.4% | -21.3% | -15.7% | 6.3% | 8.9%
SMILES | HP1b binding inh | G9a block | BAZ2B block | Sfp inh | JMJD2A Tudor
CCOC(=O)c1c(NC(=O)C2CC(Cl)=CCC2C(=O)O)sc2c1CCCCC2 (centres undefined) | -6.2% | 44.7µM* | 50.1µM* | -12.5% | ?
COC(=O)/C=C1\SC(=NC(=O)c2ccc(C)cc2)NC1=O | 17.2% | 28.2µM* | ? | 35.5µM* | -18.8%
NCCC[C@@H](CC(=O)N[C@@H]1CCNC[C@H]1C(=O)N[C@H](CC(=O)N[C@@H](CCC(=O)O)CC(=O)O)Cc1ccccc1)NC(=O)C[C@H](Cc1c[nH]c2ccccc12)NC(=O)[C@@H]1CNCC[C@H]1N | / | / | / | -7.6% | /
CC(=O)O[C@@]12CO[C@@H]1C[C@H](O)[C@@]1(C)C(=O)[C@H](O)C3=C(C)[C@@H](OC(=O)[C@H](O)[C@@H](NC(=O)OC(C)(C)C)c4ccccc4)C[C@](O)([C@@H](OC(=O)c4ccccc4)[C@H]21)C3(C)C | / | 17.0%[59 µM] | -14.6% | 8.91µM* | /
Cc1ccccc1N(C(=O)CS(=O)CC(=O)Nc1ccc(F)cc1)C(C)C(=O)NC(C)(C)C (centres undefined) | ? | 12.9% | 3.1% | 15.0% | -11.3%
CCOc1ccc(OCC)c(NC(=O)c2cnc(SC)nc2-c2ccccc2)c1 | 26.2% | -14.3%[59 µM] | -3.7% | / | -13.9%
CCOC(=O)c1c(CN2CCCCC2)n(C)c2cc(Br)c(O)c(CN(C)C)c12 | 1.0% | 35.5µM* | -3.7% | -11.7% | -35.9%
CCC12CN3CC(C)(CN(C1)C3c1c(C)[nH]c3ccccc13)C2=O (centres undefined) | 16.1% | 4.3%[59 µM] | -22.9% | / | ?
Cc1ccc(C(=O)NCCn2cc(SCC(=O)Nc3nnc(C)s3)c3ccccc32)cc1 | 36.4% | 50.1µM* | -5.7% | -15.6% | -22.2%
COc1ccc(C2c3c(n(C)c4ccccc34)C(=O)N2CC(=O)Nc2ccc(C)cc2Cl)cc1 (centres undefined) | -10.2% | ? | -28.5% | / | -29.0%
Cc1oc2ncn(CC(C)C)c(=O)c2c1C(=O)N1CCN(c2ccc(F)cc2)CC1 | 7.6% | -7.0%[59 µM] | 2.4%[57.1 µM] | / | -14.9%
COc1ccc(-n2cc(-c3ccccc3)c3c(NN4CCOCC4)ncnc32)cc1 | ? | 50.1µM* | ? | 1.7% | ?
Cc1ccc2[nH]c3c(NCc4ccco4)ncnc3c2c1 | -13.1% | 50.1µM* | ? | -10.1% | -33.3%
Cc1nnc(N/N=C/C(C)c2ccccc2)[nH]c1=O (centres undefined) | 28.2% | ? | -24.6% | 79.4µM* | 0.891µM*
CCOC(=O)c1scc(-c2ccc(C)cc2)c1S(=O)(=O)Nc1ccc(OC)c(Cl)c1 | -5.8% | ? | -19.1% | / | -22.0%
CCS(=O)(=O)c1ccccc1C(=O)N(Cc1cccnc1)c1nc2cc(C)c(C)cc2s1 | 23.5% | -42.7%[59 µM] | ? | / | -35.7%
COC(=O)Nc1sc2c(c1C(N)=O)CCCCCC2 | -58.2% | 3.55µM* | -3.0% | -83.8% | ?
CCCCOc1ccc(-c2nc(=S)[nH][nH]2)cc1 | 2.6% | 1.26µM* | -7.3% | -5.8% | -19.0%
